Results as given in PubChem BioAssay (NCATS).

Assay: Cell Proliferation Assay against the TMD8 Cell Line (AID 651645);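 note: cells exposed to compound for 48 h before reading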
Settings: TMD8 DLBCL cell line proliferation/viability; at 46.1 µM (top of the series)
Source text: One class of targeted therapeutics showing early clinical success in killing of ABC DLBCL lines are small molecule inhibitors of the Bruton tyrosine kinase (BTK) 11.
Prior to any combination assays, using an NCATS developed oncology compound library called the Mechanism of Interrogation Plate (MIPE), two well studied ABC DLBCL lines (TMD8 and HBL1) were screened using a cell viability assay (CellTiterGlo) and a 12-point titration series for each single agent. These initial experiments offered insight into the concentration range that offered the best coverage of activity and non-activity to assure relevant data is generated. In addition to the viability signature associated with this library, we examined the apoptotic response of each agent versus the TMD8 line as judged by caspase 3/7 activation. Activity was assayed at both 8 and 16 hour time-points to gain an appreciation of which agents induced an apoptotic response in a reasonable timeframe from a therapeutic exposure perspective. MIPE was also assayed for single agent viability in a human mesenchymal stem cell (hMSC) line as a surrogate of each library member's potential therapeutic index.
A total of 500 log growing TMD8 cells are seeded per well in 5 uL of a RPMI with glutamine (or Glutamax), without phenol red plus 5% FBS and 1X Pen/Strep into 1536 -solid white high base tissue culture treated Greiner One Bio Plates (789173-F) using a multidrop combi dispenser and a small sterile cassette. Compounds and controls totaling 23nL per well (negative control DMSO and positive control 9.2 uM Bortezomib-final) are immediately added to the plates using a 1536 head pin tool from Kalypsys. The plates are then covered with stainless steel gasket lids from Kalypsys and incubated for 48 hours at 37C under 95% relative humidity with 5% CO2. After 48 hours, the plates are removed and allowed to reach room temperature before 3 uL of Cell Titer Glo reagent (Promega) is added using an Aurora Flying Reagent Dispenser Bioraptor. The plates are then spun at 1000 rpms to remove bubbles and incubated for 15 minutes at room temperature before read on a ViewLux using a luminescent filter with a 10 second exposure. The relative luciferase units are used to calculated percent activity using DMSO as 100% and Bortezomib as 0%.

Compound | viability (% of control) [%]
Nc1ccccc1NC(=O)c1ccc(CNC(=O)OCc2cccnc2)cc1 | 4.84
CC(C)(C)c1cc(C(C)(C)C)c(NC(=O)c2c[nH]c3ccccc3c2=O)cc1O | 5.21
CN1CCN(c2cc(C(=O)Nc3ccc4c(c3)-c3c(c(C(N)=O)nn3-c3ccc(F)cc3)CC4)c(Cl)cn2)CC1 | 0.112
CCN1CCN(Cc2ccc(-c3cc4c(N[C@H](C)c5ccccc5)ncnc4[nH]3)cc2)CC1 | 1.56
COc1cc2ncn(-c3cc(OCc4ccccc4C(F)(F)F)c(C(N)=O)s3)c2cc1OC | 37.6
CC(C)(O)CCc1ccc(OCc2cc(-c3cccc(OC(F)F)c3)c3ncccc3c2)cc1 | 60.9
O=C(C=Cc1cccc(S(=O)(=O)Nc2ccccc2)c1)NO | 1.87
Cc1cc(Nc2cc(NC(=O)c3c(Cl)cccc3Cl)ccn2)nc(N)n1 | 2.69
CC(=O)OCCN1C(=O)c2c(C)nc3ccc(S(=O)(=O)N4CCOCC4)cc3c2C1=O | 94.5
CC(C)C[C@H](NC(=O)CNC(=O)c1cc(Cl)ccc1Cl)B(O)O | 4.52
C[C@]1(CO)CN(c2cc(C(=O)Nc3ccc4c(c3)-c3c(c(C(N)=O)nn3-c3ccc(F)cc3)CC4)c(Cl)cn2)C[C@@]1(C)CO | 18.6
CCC(=C(c1ccccc1)c1ccc(OCCN(C)C)cc1)c1ccccc1 | -0.936
CC(C)c1ccccc1Cc1cc(C(=O)Nc2ccc(S(=O)(=O)c3ccccc3C(C)(C)C)cc2)c(O)c(O)c1O | 9.33
Nc1nccc(Oc2ccc(NC(=O)c3c[nH]cc(-c4ccc(F)cc4)c3=O)cc2F)c1Cl | 4.79
COc1ccc2c(c1)CC[C@@H](CN(C)CC(=O)O)[C@H]2c1ccccc1 | 118
C[C@@]12O[C@@H](C[C@]1(O)CO)n1c3ccccc3c3c4c(c5c6ccccc6n2c5c31)CNC4=O | 1.51
COc1cc(OC2CCN(C)CC2)ccc1Nc1ncc2c(n1)n(C1CCCC1)c(=O)n2C | 56.7
COc1cc(=C2C=c3ccccc3=N2)[nH]c1=Cc1[nH]c(C)cc1C | 6.25
N#CCNC(=O)c1ccc(-c2ccnc(Nc3ccc(N4CCOCC4)cc3)n2)cc1 | 7.51
Cc1cn(-c2cc(NC(=O)c3ccc(C)c(Nc4nccc(-c5cccnc5)n4)c3)cc(C(F)(F)F)c2)cn1 | 17.5

Compound | viability (% of control) [%]
O=C(O)[C@H](Cc1c[nH]c2ccccc12)N1C(=O)c2ccccc2C1=O | 104
c1cc(-c2cnn3cc(-c4ccc(OCCN5CCCCC5)cc4)cnc23)ccn1 | 2.17
O=C(C=Cc1c(C(=O)O)[nH]c2cc(Cl)cc(Cl)c12)Nc1ccccc1 | 103
CC=C1NC(=O)[C@H]2CSSCCC=C[C@H](CC(=O)N[C@H](C(C)C)C(=O)N2)OC(=O)[C@H](C(C)C)NC1=O | 4.33
CC[C@@H]1C(=O)N(C)c2cnc(Nc3ccc(C(=O)NC4CCC(N5CCN(CC6CC6)CC5)CC4)cc3OC)nc2N1C(C)C (stereo not given in full) | 3.58
C=CCn1c(=O)c2cnc(Nc3ccc(N4CCN(C)CC4)cc3)nc2n1-c1cccc(C(C)(C)O)n1 | 11.5
Cc1cc(Nc2cc(N3CCN(C)CC3)nc(C=Cc3ccccc3)n2)n[nH]1 | 9.16
CC[C@@H]1C(=O)N(C)c2cnc(Nc3ccc(C(=O)NC4CCN(C)CC4)cc3OC)nc2N1C1CCCC1 | 4.43
Nc1cc(C(F)(F)F)c(-c2cc(N3CCOCC3)nc(N3CCOCC3)n2)cn1 | 3.22
O=C(O)c1ccc2c(c1)nc(Nc1cccc(Cl)c1)c1ccncc12 | 0.231
CC1(C)CCC(c2ccc(Cl)cc2)=C(CN2CCN(c3ccc(C(=O)NS(=O)(=O)c4ccc(N[C@H](CCN5CCOCC5)CSc5ccccc5)c(S(=O)(=O)C(F)(F)F)c4)cc3)CC2)C1 | 1.35
CCN1CCN(CC(=O)Nc2ccc(-c3cccc4c(=O)cc(N5CCOCC5)oc34)c3sc4ccccc4c23)CC1 | 0.621
O=C(NCCS(=O)(=O)c1ccc(C(F)(F)F)cn1)c1ccc(Cl)cc1 | 96.1
CC(C)(C)c1cc(NC(=O)Nc2ccc(-c3cn4c(n3)sc3cc(OCCN5CCOCC5)ccc34)cc2)no1 | 41.9
CC(=O)c1c(C)c2cnc(Nc3ccc(N4CCNCC4)cn3)nc2n(C2CCCC2)c1=O | 0.508
C[C@@H]1CN(CC(=O)Nc2ccc3c(c2)Cc2cccc(-c4cc(=O)cc(N5CCOCC5)o4)c2S3)C[C@H](C)O1 | 26.2
COCCn1c2c([n+](Cc3cnccn3)c1C)C(=O)c1ccccc1C2=O | 1.68
C=CC(=O)Nc1cccc(Oc2nc(Nc3ccc(N4CCN(C)CC4)cc3OC)ncc2Cl)c1 | 0.697
CCCCc1nc2cc(C=CC(=O)NO)ccc2n1CCN(CC)CC | 1.77
Cn1cncc1[C@@](N)(c1ccc(Cl)cc1)c1ccc2c(c1)c(-c1cccc(Cl)c1)cc(=O)n2C | 1.01
